Results from paper PMC5540273 (PLoS ONE, 2017).

Tested on: ADCK4
Settings: concentration: 1 μM,replicates: in singlicate; n = 1
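Also: KINOMEscan kinase panel screen.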

Row | SMILES | %Inh
1 | OCCn1cc(-c2cnc3nnn(Cc4ccc5ncccc5c4)c3n2)cn1 | 0%
2 | CCN1CCN(CCCC(=O)Nc2n[nH]c3nc(-c4ccc(O)cc4)c(Br)cc23)CC1 [SB-731579] | 16%
3 | C[C@@H]1CNc2c(sc3ccc4nc(-c5ccncc5)ccc4c23)C(=O)N1 | 0%
4 | COc1cccc(CNC(=O)NC2CCN(c3ccnc(Nc4cc(OC)c(OC)c(OC)c4)n3)C2)c1 (centres unmarked) [GSK1379765] | 92.3%
5 | CCn1c(-c2nonc2N)nc2cncc(CNC3CCNCC3)c21.Cl [SB-747651] | 11%
6 | O=C(NCC1CC1)c1ccc(-c2cc(C(=O)NC3CC3)ccc2F)cc1 [GW810445] | 23%
7 | COc1cccc(OC)c1C(=O)Nc1cccc(-c2nn3ccccc3c2-c2ccnc(Nc3cccc(F)c3)n2)c1 [GSK361065] | 0%
8 | Cn1cc(-c2cccc3c(N)c(C(N)=O)nnc23)cn1 | 11%
9 | CC(C)S(=O)(=O)N1CCN(Cc2ccc3c(c2)nc(NC(=O)c2ccsc2)n3C[C@H](O)c2ccccc2)CC1 [GW635815] | 27%
10 | Cc1ccc(CC(=O)N2CCc3cc(-c4cn(C)c5ncnc(N)c45)ccc32)cc1 [GSK2634758] | 9%
11 | CCn1c(-c2nonc2N)nc2cncc(Br)c21 [SB-738004] | 23%
12 | O=C(Nc1ccccc1)c1cccc(Oc2ccc3nccn3n2)c1 | 0%
13 | COC(=O)Nc1nc2cc(Oc3ccc(NC(=O)Nc4cc(C(F)(F)F)ccc4Cl)cc3)ccc2[nH]1.Cl [GW697465] | 48%
14 | O=C1NCCc2[nH]c(-c3ccncc3)cc21 | 0%
15 | CNC(=O)c1ccccc1Nc1nc(Nc2cccc(CS(C)(=O)=O)c2)ncc1C.O=CO [GSK1520489] | 33%
16 | O=C(Nc1cccc(Oc2ccc3nccn3n2)c1)Nc1cccc(C(F)(F)F)c1 | 0%
17 | COc1ccc(Nc2nccc(N3CCC(NC(=O)c4cccc(C#N)c4)C3)n2)cc1 (centres unmarked) [GSK1379730] | 9%
18 | COc1cc2nccc(Nc3ccc(Oc4ccccc4)cc3)c2cc1OC.Cl [GI261656] | 40%
19 | C[C@@H](Oc1cc(-n2cnc3ccc(-c4ccncc4)cc32)sc1C(N)=O)c1ccccc1Cl [GSK483724] | 76%

Row | SMILES | %Inh
20 | CC(=O)Nc1ccc(-c2cc3ncnc(SCC(=O)O)c3s2)cc1 | 0%
21 | NC(=O)c1ccc(-c2cc3ncnc(SCC(=O)O)c3s2)cc1 | 3%
22 | COc1cc(Nc2nccc(N3CCC(NC(=O)c4cccc(C#N)c4)C3)n2)cc(OC)c1OC (centres unmarked) [GSK1379751] | 50%
23 | Cn1ccc2ncnc(Oc3ccc(NC(=O)Nc4cc(C(C)(C)C)on4)c(Cl)c3)c21 | 19%
24 | Cn1ccc2ncnc(Oc3ccc(NC(=O)Nc4cccc(C(F)(F)F)c4)c(F)c3)c21 | 0%
25 | CC(=O)Nc1nc2cnc(Nc3cc(NC(=O)c4cccc(CC(C)(C)C#N)c4)ccc3C)nc2s1 | 0%
26 | c1ccc(Oc2ccc(Nc3ccnc4ccc(-c5ccccn5)cc34)cc2)cc1 [GW407034] | 19%
27 | COC(=O)c1cccc(NC(=O)NC2CCN(c3ccnc(Nc4cc(OC)c(OC)c(OC)c4)n3)C2)c1 (centres unmarked) [GSK1379767] | 60%
28 | Cc1cccc(-c2nc(Nc3ccncc3)c3sccc3n2)n1 [GW869641] | 8%
29 | CC(=O)c1c(-c2ccncc2)[nH]c(-c2ccncc2)c1C [GW493036] | 46%
30 | Cc1nnc(-c2ccc3occ(-c4ccc(S(C)=O)cc4)c3n2)o1 (centres unmarked) | 0%
31 | Cc1ccc2c(-c3ccnc(Nc4ccc(C(F)(F)F)cc4)n3)cnn2n1 [GW819776] | 35%
32 | Cn1ccc2ncnc(Oc3ccc(NC(=O)Nc4cncc(C(F)(F)F)c4)c(Cl)c3)c21 | 0%
33 | Cl.Nc1n[nH]c2cc(-c3ccccn3)ccc12 [GSK2189892] | 17%
34 | C[C@@H](Oc1cc(-n2cnc3cc(-c4cnn(C)c4)ccc32)sc1C(N)=O)c1ccccc1Cl [GSK580432] | 29%
35 | CN1CCN(CCCNc2nccc(-c3c(-c4ccc(F)cc4)nn4cc(C(N)=O)ccc34)n2)CC1 [GW622475] | 100%
36 | O=C(Nc1n[nH]c2cc(-c3ccco3)ccc12)C1CC1 [SB-737447] | 7%
37 | NC(=O)Nc1sc(-c2ccc(F)cc2)cc1C(N)=O [GW789449] | 7%

Tested on: AKT1
Settings: concentration: 1 μM,replicates: in singlicate; n = 1

Row | SMILES | %Inh
38 | OCCn1cc(-c2cnc3nnn(Cc4ccc5ncccc5c4)c3n2)cn1 | 0%
39 | CCN1CCN(CCCC(=O)Nc2n[nH]c3nc(-c4ccc(O)cc4)c(Br)cc23)CC1 [SB-731579] | 0%
40 | C[C@@H]1CNc2c(sc3ccc4nc(-c5ccncc5)ccc4c23)C(=O)N1 | 0%
41 | COc1cccc(CNC(=O)NC2CCN(c3ccnc(Nc4cc(OC)c(OC)c(OC)c4)n3)C2)c1 (centres unmarked) [GSK1379765] | 0%
42 | CCn1c(-c2nonc2N)nc2cncc(CNC3CCNCC3)c21.Cl [SB-747651] | 72%
43 | O=C(NCC1CC1)c1ccc(-c2cc(C(=O)NC3CC3)ccc2F)cc1 [GW810445] | 24%
44 | COc1cccc(OC)c1C(=O)Nc1cccc(-c2nn3ccccc3c2-c2ccnc(Nc3cccc(F)c3)n2)c1 [GSK361065] | 4%
45 | Cn1cc(-c2cccc3c(N)c(C(N)=O)nnc23)cn1 | 0%
46 | CC(C)S(=O)(=O)N1CCN(Cc2ccc3c(c2)nc(NC(=O)c2ccsc2)n3C[C@H](O)c2ccccc2)CC1 [GW635815] | 0%
47 | Cc1ccc(CC(=O)N2CCc3cc(-c4cn(C)c5ncnc(N)c45)ccc32)cc1 [GSK2634758] | 0%
48 | CCn1c(-c2nonc2N)nc2cncc(Br)c21 [SB-738004] | 0%
49 | O=C(Nc1ccccc1)c1cccc(Oc2ccc3nccn3n2)c1 | 11%
50 | COC(=O)Nc1nc2cc(Oc3ccc(NC(=O)Nc4cc(C(F)(F)F)ccc4Cl)cc3)ccc2[nH]1.Cl [GW697465] | 0%
51 | O=C1NCCc2[nH]c(-c3ccncc3)cc21 | 0%
52 | CNC(=O)c1ccccc1Nc1nc(Nc2cccc(CS(C)(=O)=O)c2)ncc1C.O=CO [GSK1520489] | 0%
53 | O=C(Nc1cccc(Oc2ccc3nccn3n2)c1)Nc1cccc(C(F)(F)F)c1 | 0%
54 | COc1ccc(Nc2nccc(N3CCC(NC(=O)c4cccc(C#N)c4)C3)n2)cc1 (centres unmarked) [GSK1379730] | 0%
55 | COc1cc2nccc(Nc3ccc(Oc4ccccc4)cc3)c2cc1OC.Cl [GI261656] | 0%
56 | C[C@@H](Oc1cc(-n2cnc3ccc(-c4ccncc4)cc32)sc1C(N)=O)c1ccccc1Cl [GSK483724] | 41%

Row | SMILES | %Inh
57 | CC(=O)Nc1ccc(-c2cc3ncnc(SCC(=O)O)c3s2)cc1 | 0%
58 | NC(=O)c1ccc(-c2cc3ncnc(SCC(=O)O)c3s2)cc1 | 0%
59 | COc1cc(Nc2nccc(N3CCC(NC(=O)c4cccc(C#N)c4)C3)n2)cc(OC)c1OC (centres unmarked) [GSK1379751] | 0%
60 | Cn1ccc2ncnc(Oc3ccc(NC(=O)Nc4cc(C(C)(C)C)on4)c(Cl)c3)c21 | 18%
61 | Cn1ccc2ncnc(Oc3ccc(NC(=O)Nc4cccc(C(F)(F)F)c4)c(F)c3)c21 | 23%
62 | CC(=O)Nc1nc2cnc(Nc3cc(NC(=O)c4cccc(CC(C)(C)C#N)c4)ccc3C)nc2s1 | 12%
63 | c1ccc(Oc2ccc(Nc3ccnc4ccc(-c5ccccn5)cc34)cc2)cc1 [GW407034] | 0%
64 | COC(=O)c1cccc(NC(=O)NC2CCN(c3ccnc(Nc4cc(OC)c(OC)c(OC)c4)n3)C2)c1 (centres unmarked) [GSK1379767] | 0%
65 | Cc1cccc(-c2nc(Nc3ccncc3)c3sccc3n2)n1 [GW869641] | 5%
66 | CC(=O)c1c(-c2ccncc2)[nH]c(-c2ccncc2)c1C [GW493036] | 0%
67 | Cc1nnc(-c2ccc3occ(-c4ccc(S(C)=O)cc4)c3n2)o1 (centres unmarked) | 0%
68 | Cc1ccc2c(-c3ccnc(Nc4ccc(C(F)(F)F)cc4)n3)cnn2n1 [GW819776] | 0%
69 | Cn1ccc2ncnc(Oc3ccc(NC(=O)Nc4cncc(C(F)(F)F)c4)c(Cl)c3)c21 | 6%
70 | Cl.Nc1n[nH]c2cc(-c3ccccn3)ccc12 [GSK2189892] | 0%
71 | C[C@@H](Oc1cc(-n2cnc3cc(-c4cnn(C)c4)ccc32)sc1C(N)=O)c1ccccc1Cl [GSK580432] | 0%
72 | CN1CCN(CCCNc2nccc(-c3c(-c4ccc(F)cc4)nn4cc(C(N)=O)ccc34)n2)CC1 [GW622475] | 0%
73 | O=C(Nc1n[nH]c2cc(-c3ccco3)ccc12)C1CC1 [SB-737447] | 0%
74 | NC(=O)Nc1sc(-c2ccc(F)cc2)cc1C(N)=O [GW789449] | 0%
